According to PubChem BioAssay (Tox21):
Results filed as inconclusive are left out. Active and inactive are the calls of the source. The call rests on the fitted dose curve; in most records, active means well fitted curve in the direction sought with a large enough effect in the repeat runs; inconclusive means weak or mixed curves; inactive means no such curve, though single readings can be large; an effect the other way counts as inactive or inconclusive.

Key:
[1] = Human pregnane X receptor (PXR) small molecule agonists, qHTS cell viability counter screen (AID 1346977); further: nearly all actives have a fitted effect of over 50% in size
In short: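 PXR-Luc HepG2, 2,000 cells/well, 5% charcoal-stripped FBS; 5hr settle; cpd 24hr, 37C/5% CO2; CellTiter-Fluor at 23hr, read 1hr later (fluorescence).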

[2] = Caspase-3/7 induction in CHO-K1 cells by small molecules, qHTS cell viability counter screen (AID 1346979); further: nearly all actives have a fitted effect of over 35% in size
In short: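 Cells (CHO-K1, wild type) are plated at 1,500 per well and incubated 5hr. Test compounds in DMSO are then pinned in, followed by 16hr at 37C and 5% CO2. Viability is read by CellTiter-Fluor fluorescence after 1hr.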

[3] = Caspase-3/7 induction in HepG2 cells by small molecules, qHTS cell viability counter screen (AID 1346981); further: nearly all actives have a fitted effect of over 30% in size; further: potency means the concentration at half of the fitted maximal effect
In short: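 Steps: seed 2,000 HepG2 cells per well; incubate 5 hr at 37 C; pin-add compounds in DMSO; incubate 16 hr; add CellTiter-Fluor; after 1 hr at 37 C and 5% CO2, read fluorescence.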

[4] = biological target: Cytochrome P450 2C19 (Homo sapiens) (UniProt P33261); test: Cytochrome P450 Family 2 Subfamily C Member 19 (CYP2C19) small molecule antagonists: luciferase reporter qHTS assay (AID 1671197); further: nearly all actives have a fitted effect of over 65% in size; further: potency means the concentration at half of the fitted maximal effect
In short: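 Enzyme-substrate mix with proluciferin substrate (P450-Glo CYP2C19 system) preincubated with compounds 10 min at room temperature; NADPH regeneration solution added, 37C for 1 h; detection reagent stops reaction, luminescence read after 20 min. Ketoconazole positive control.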

[5] = biological target: Cytochrome P450 2C9 (Homo sapiens) (UniProt P11712); test: Cytochrome P450 Family 2 Subfamily C Member 9 (CYP2C9) small molecule antagonists: luciferase reporter qHTS assay (AID 1671198); further: nearly all actives have a fitted effect of over 50% in size; further: potency means the concentration at half of the fitted maximal effect
In short: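 Enzyme-substrate mix preincubated with compound 10 min at room temperature; reaction started with NADPH regeneration solution, 1 h 37C. Luminescent luciferin product read after 20 min detection reagent.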

[6] = biological target: Voltage-gated inwardly rectifying potassium channel KCNH2 (Homo sapiens) (UniProt Q12809); test: Human Ether-a-go-go-Related Gene (hERG) channel small molecule antagonists: fluorescence cell-based qHTS assay (AID 1671200); further: nearly all actives have a fitted effect of over 50% in size; further: potency means the concentration at half of the fitted maximal effect
In short: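 Channel function was assessed by thallium flux. Cells seeded the previous day and kept at 37 C took up FluxOR II dye over 1 h in the dark at room temperature, then sat another 10 min before stimulation.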

[7] = biological target: Nuclear receptor subfamily 1 group I member 2 (Homo sapiens) (UniProt O75469); test: Human pregnane X receptor (PXR) small molecule agonists, qHTS assay (AID 1346982); further: nearly all actives have a fitted effect of over 35% in size; further: potency means the concentration at half of the fitted maximal effect
In short: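 Agonist mode qHTS: PXR-Luc HepG2 cells plated 5 hr before DMSO-dissolved compounds were pinned in, cultured 24 hr at 37 C, 5% CO2; ONE-Glo luminescence readout.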

[8] = biological target: Cytochrome P450 2D6 (Homo sapiens) (UniProt P10635); test: Cytochrome P450 Family 2 Subfamily D Member 6 (CYP2D6) small molecule antagonists: luciferase reporter qHTS assay (AID 1671196); further: nearly all actives have a fitted effect of over 50% in size; further: potency means the concentration at half of the fitted maximal effect
In short: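 P450-Glo format: CYP2D6 converts a proluciferin substrate to luciferin in an NADPH-driven reaction lasting 1 h at room temperature. Light output, proportional to CYP2D6 activity, reflects interference by test chemicals.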

[9] = biological target: Cytochrome P450 1A2 (Homo sapiens) (UniProt P05177); test: Cytochrome P450 Family 1 Subfamily A Member 2 (CYP1A2) small molecule antagonists: luciferase reporter qHTS assay (AID 1671199); further: nearly all actives have a fitted effect of over 50% in size; further: potency means the concentration at half of the fitted maximal effect
In short: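 Inhibition of CYP1A2 conversion of proluciferin to luciferin, detected by luminescence. Reaction run 1 h at room temperature with NADPH regeneration after brief compound preincubation.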

[10] = biological target: Cytochrome P450 3A4 (Homo sapiens) (UniProt P08684); test: Cytochrome P450 Family 3 Subfamily A Member 4 (CYP3A4) small molecule antagonists: luciferase reporter qHTS assay (AID 1671201); further: nearly all actives have a fitted effect of over 50% in size; further: potency means the concentration at half of the fitted maximal effect
In short: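 Compounds in DMSO were pin-transferred onto CYP3A4 enzyme-substrate mix and held 10 min at room temperature. NADPH regenerating solution started the reaction for 1 h; luciferin detection reagent stopped it, and luminescence was read after 20 min.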

[11] = Caspase-3/7 induction in HepG2 cells by small molecules, qHTS assay (AID 1346978); further: nearly all actives have a fitted effect of over 15% in size; further: potency means the concentration at half of the fitted maximal effect
In short: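 Caspase-3/7 induction was measured by Caspase-Glo 3/7 luminescence (30 min, room temperature) after a 17 hr compound exposure of wild-type HepG2 cells seeded at 2,000 per well and pre-incubated 5 hr.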

[12] = Caspase-3/7 induction in CHO-K1 cells by small molecules, qHTS assay (AID 1346980); further: nearly all actives have a fitted effect of over 15% in size
In short: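 Luminescent Caspase-Glo 3/7 read (30min, room temperature) quantified apoptosis induction. Cells were wild-type CHO-K1, treated with compound for 17hr at 37 C and 5% CO2.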

[13] = biological target: Nuclear receptor subfamily 1 group I member 2 (Rattus norvegicus) (UniProt Q9R1A7); test: Rat pregnane X receptor (rPXR) activation by small molecules, qHTS assay (AID 1346983); details: rPXR luciferase reporter cells, One-Glo luminescence, 24 h; active compounds read high; further: nearly all actives have a fitted effect of over 20% in size
In short: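 Luminescent readout (One-Glo luciferase, 30 min room temperature) followed 24 hr compound treatment at 37 C of rPXR cells plated 2,000 per well and preincubated 5hr; qHTS format with compounds delivered in DMSO.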

[14] = biological target: Nuclear receptor subfamily 1 group I member 2 (Homo sapiens) (UniProt O75469); test: CYP3A4 induction through human pregnane X receptor (PXR) by small molecules, qHTS assay (AID 1346984); further: nearly all actives have a fitted effect of over 40% in size
In short: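 Steps: seed DPX-2 cells, 5 hr at 37C; pin-transfer compounds; 24 hr at 37C; add Luciferin-IPA (3uM final), 3 hr at 37C; add One-Glo, 30 min RT; read luminescence.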

[15] = biological target: Nuclear receptor subfamily 1 group I member 2 (Homo sapiens) (UniProt O75469); test: Human pregnane X receptor (PXR) activation by small molecules, qHTS assay (AID 1346985); further: nearly all actives have a fitted effect of over 40% in size
In short: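 DPX-2 cells (HepG2 co-transfected with a PXR response element and a CYP3A4-promoter luciferase construct) were seeded at 2,000 per well, rested 5 hr at 37C, then exposed to DMSO-dissolved compounds for 24 hr. Activation was read as luciferase luminescence.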
On the % scale 0 is the no-effect control and ±100 the full control effect.

Sequence of Cytochrome P450 3A4 (Homo sapiens) (P08684 whole entry, looked up): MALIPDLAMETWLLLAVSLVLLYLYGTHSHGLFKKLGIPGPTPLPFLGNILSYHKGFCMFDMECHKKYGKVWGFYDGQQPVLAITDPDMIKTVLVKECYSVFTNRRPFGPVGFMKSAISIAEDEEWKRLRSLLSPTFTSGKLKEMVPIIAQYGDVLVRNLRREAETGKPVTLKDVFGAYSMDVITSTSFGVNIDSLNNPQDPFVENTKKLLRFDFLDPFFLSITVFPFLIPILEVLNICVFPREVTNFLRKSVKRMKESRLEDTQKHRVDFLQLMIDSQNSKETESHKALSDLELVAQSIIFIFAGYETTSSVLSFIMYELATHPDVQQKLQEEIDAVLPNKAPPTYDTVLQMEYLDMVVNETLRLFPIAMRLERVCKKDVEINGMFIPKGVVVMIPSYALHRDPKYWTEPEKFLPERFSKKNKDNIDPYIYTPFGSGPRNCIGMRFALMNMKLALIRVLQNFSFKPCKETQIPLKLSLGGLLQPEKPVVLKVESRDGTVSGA
Sequence of Nuclear receptor subfamily 1 group I member 2 (Homo sapiens) (O75469 whole entry, looked up): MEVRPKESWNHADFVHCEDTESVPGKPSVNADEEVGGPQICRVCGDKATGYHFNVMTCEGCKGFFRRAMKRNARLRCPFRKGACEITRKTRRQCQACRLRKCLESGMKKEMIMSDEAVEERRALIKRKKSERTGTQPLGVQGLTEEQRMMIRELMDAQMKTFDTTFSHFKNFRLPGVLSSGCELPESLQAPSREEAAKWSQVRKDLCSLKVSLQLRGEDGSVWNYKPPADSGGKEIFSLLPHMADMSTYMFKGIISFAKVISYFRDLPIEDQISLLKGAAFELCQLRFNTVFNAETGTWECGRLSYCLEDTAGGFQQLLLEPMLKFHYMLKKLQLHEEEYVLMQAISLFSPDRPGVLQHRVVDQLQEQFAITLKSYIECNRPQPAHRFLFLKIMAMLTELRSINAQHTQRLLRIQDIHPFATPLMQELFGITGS
Sequence of Cytochrome P450 2D6 (Homo sapiens) (P10635 whole entry, looked up): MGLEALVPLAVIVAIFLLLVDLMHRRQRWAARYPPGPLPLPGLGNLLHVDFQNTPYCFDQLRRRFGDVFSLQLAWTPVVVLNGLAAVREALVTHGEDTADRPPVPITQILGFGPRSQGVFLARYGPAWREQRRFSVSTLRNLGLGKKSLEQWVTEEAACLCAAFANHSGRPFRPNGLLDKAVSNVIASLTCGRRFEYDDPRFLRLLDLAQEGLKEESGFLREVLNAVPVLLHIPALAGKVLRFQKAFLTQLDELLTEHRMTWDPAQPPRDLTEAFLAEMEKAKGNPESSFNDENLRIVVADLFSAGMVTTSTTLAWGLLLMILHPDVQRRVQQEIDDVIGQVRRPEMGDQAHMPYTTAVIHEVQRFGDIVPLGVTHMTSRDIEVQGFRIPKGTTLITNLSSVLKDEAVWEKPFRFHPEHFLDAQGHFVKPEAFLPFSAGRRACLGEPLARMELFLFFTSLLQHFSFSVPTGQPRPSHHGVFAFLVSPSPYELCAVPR
Sequence of Nuclear receptor subfamily 1 group I member 2 (Rattus norvegicus) (Q9R1A7 whole entry, looked up): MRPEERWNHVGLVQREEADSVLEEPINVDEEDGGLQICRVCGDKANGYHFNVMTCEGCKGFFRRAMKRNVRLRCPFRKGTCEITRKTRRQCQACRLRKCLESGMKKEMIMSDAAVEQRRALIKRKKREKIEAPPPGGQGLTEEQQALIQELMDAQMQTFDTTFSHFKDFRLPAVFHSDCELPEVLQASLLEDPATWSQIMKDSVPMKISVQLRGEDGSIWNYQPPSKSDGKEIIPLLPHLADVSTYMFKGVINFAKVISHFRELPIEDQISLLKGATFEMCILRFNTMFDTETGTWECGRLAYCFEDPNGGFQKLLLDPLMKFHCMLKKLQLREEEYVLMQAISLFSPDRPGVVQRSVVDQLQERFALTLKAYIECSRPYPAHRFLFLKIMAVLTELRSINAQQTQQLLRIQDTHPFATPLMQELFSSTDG
Sequence of Voltage-gated inwardly rectifying potassium channel KCNH2 (Homo sapiens) (Q12809 whole entry, looked up): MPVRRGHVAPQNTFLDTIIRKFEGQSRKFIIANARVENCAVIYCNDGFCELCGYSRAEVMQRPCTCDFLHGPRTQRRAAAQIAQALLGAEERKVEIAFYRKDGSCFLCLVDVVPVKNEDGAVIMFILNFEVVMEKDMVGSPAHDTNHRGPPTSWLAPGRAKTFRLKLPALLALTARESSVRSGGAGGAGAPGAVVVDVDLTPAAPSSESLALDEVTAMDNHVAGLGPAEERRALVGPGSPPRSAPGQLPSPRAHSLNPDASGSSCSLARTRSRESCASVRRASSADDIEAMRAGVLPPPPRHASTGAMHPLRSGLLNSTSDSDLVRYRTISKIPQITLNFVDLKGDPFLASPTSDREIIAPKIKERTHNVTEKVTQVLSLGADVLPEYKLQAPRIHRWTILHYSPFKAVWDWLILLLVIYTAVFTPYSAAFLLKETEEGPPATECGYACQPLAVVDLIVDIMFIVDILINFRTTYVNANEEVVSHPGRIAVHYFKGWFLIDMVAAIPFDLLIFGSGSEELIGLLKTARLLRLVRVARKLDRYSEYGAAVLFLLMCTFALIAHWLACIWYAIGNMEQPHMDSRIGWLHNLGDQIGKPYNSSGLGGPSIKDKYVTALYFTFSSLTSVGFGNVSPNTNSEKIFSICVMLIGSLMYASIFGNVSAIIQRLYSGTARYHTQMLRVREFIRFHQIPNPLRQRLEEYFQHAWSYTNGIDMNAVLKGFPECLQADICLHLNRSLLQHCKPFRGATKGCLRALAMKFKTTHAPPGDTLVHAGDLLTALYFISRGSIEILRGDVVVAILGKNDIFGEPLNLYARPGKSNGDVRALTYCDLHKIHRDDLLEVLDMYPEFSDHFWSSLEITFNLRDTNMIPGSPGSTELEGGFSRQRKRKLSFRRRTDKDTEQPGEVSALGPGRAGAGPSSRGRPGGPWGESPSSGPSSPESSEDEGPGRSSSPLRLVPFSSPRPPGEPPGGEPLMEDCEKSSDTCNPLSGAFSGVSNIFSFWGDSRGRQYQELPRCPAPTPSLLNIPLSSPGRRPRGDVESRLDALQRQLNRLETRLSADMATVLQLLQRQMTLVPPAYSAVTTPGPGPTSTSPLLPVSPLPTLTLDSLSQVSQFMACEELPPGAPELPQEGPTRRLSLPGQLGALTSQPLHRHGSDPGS
Sequence of Cytochrome P450 1A2 (Homo sapiens) (P05177 whole entry, looked up): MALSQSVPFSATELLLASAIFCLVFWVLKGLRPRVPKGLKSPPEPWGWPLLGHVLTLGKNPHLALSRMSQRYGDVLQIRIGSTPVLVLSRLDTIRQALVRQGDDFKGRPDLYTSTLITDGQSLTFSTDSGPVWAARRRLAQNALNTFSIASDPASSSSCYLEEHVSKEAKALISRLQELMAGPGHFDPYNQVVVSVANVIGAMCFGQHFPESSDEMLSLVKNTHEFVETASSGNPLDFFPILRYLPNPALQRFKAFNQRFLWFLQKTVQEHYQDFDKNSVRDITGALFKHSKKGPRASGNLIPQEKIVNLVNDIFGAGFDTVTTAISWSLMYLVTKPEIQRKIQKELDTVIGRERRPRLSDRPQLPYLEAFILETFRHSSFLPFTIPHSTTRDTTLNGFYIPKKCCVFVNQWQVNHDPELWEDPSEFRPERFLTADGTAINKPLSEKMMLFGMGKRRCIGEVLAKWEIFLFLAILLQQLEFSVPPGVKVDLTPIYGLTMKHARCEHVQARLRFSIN
Sequence of Cytochrome P450 2C9 (Homo sapiens) (P11712 whole entry, looked up): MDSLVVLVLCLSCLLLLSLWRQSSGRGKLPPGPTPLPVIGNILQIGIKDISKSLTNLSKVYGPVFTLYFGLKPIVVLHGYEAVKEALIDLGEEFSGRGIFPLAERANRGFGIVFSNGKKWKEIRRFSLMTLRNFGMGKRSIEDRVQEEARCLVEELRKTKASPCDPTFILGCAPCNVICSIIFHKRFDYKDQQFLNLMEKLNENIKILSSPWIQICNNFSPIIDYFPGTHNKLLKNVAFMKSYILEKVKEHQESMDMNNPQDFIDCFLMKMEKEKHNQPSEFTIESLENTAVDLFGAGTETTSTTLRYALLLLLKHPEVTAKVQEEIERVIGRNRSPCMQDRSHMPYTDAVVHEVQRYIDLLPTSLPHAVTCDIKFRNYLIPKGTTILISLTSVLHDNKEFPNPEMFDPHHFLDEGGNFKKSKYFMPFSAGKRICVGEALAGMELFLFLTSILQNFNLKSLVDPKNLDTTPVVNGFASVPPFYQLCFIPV
Sequence of Cytochrome P450 2C19 (Homo sapiens) (P33261 whole entry, looked up): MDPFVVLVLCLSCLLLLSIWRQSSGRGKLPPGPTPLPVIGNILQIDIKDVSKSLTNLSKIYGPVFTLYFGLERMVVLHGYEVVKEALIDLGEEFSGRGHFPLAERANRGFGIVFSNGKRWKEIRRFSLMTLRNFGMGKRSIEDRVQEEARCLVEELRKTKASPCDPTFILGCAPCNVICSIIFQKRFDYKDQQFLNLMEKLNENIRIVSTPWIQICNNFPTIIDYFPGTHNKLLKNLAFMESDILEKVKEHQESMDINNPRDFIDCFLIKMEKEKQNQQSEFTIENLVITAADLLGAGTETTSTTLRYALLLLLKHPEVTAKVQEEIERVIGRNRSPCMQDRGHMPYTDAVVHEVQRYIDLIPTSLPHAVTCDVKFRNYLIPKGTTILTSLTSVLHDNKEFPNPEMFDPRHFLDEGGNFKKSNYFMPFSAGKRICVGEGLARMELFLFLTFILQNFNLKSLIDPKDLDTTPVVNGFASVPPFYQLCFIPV

COc1cc2c(cc1OC)[C@@H]1CC(=O)[C@@H](CC(C)C)CN1CC2
active: Potency [4] 7.76 µM | Potency [5] 11 µM
inactive: Potency [1] | Potency [2] | Potency [3] | Potency [6]

N[C@@H](CCC(=O)Nc1ccc([N+](=O)[O-])cc1)C(=O)O
active: Potency [3] 54.5 µM
inactive: Potency [2] | Potency [7] | Potency [8] | Potency [4] | Potency [5] | Potency [9] | Potency [6] | Potency [10]

O=C(Nc1ccc(Cl)c(Cl)c1)C1CC1
active: Potency [7] 29.8 µM | Potency [4] 11 µM | Potency [5] 30.9 µM | Potency [9] 0.456 µM
inactive: Potency [11] | outcome [12] | Potency [3] | max activation [13] -0.7% | Potency [14] | Potency [8] | Potency [6]

O=P(O)(O)OP(=O)(O)O
inactive: Potency [11] | Potency [2] | outcome [12] | max activation [13] 1.84% | Potency [6]

OC[C@H](Cc1cccc(O)c1)[C@H](CO)Cc1cccc(O)c1
inactive: Potency [11] | Potency [2] | Potency [3] | Potency [7]
active: Potency [4] 32.5 µM | Potency [5] 23 µM | Potency [10] 18.3 µM

CC(=O)c1ccc2c(c1)Cc1ccccc1-2
inactive: Potency [2] | Potency [3] | Potency [8] | Potency [6] | Potency [10]
active: Potency [7] 54.5 µM | Potency [4] 20 µM | Potency [5] 12.6 µM | Potency [9] 1.79 µM

CC(=O)Nc1ccc(S(=O)(=O)Nc2ccc([N+](=O)[O-])cc2)cc1
inactive: Potency [11] | outcome [12] | Potency [7] | max activation [13] -3.2% | Potency [14] | Potency [15] | Potency [8] | Potency [9] | Potency [6] | Potency [10]
active: Potency [3] 29.8 µM | Potency [4] 15.5 µM | Potency [5] 13.8 µM

OCCN(CCO)c1cccc(Cl)c1
active: Potency [4] 31.7 µM
inactive: Potency [11] | Potency [2] | Potency [7] | Potency [8] | Potency [6] | Potency [10]

CCC(C)(CCC(C)C)C(=O)O (stereo not given)
inactive: Potency [11] | Potency [2] | Potency [3] | Potency [7] | Potency [4] | Potency [9] | Potency [6] | Potency [10]
active: Potency [8] 28.3 µM | Potency [5] 35.6 µM

O=C(O)c1cc(Cl)cc([N+](=O)[O-])c1Cl
inactive: Potency [11] | Potency [2] | outcome [12] | Potency [3] | Potency [4] | Potency [6] | Potency [10]
active: Potency [5] 71 µM | Potency [9] 39.9 µM

O=C1c2ccccc2C(=O)c2cc(S(=O)(=O)O)ccc21
inactive: Potency [11] | Potency [2] | Potency [6] | Potency [10]
active: Potency [7] 48.7 µM | Potency [8] 40.1 µM | Potency [4] 31.8 µM | Potency [5] 12.7 µM

Nc1cccc(O)c1
inactive: Potency [11] | Potency [2] | outcome [12] | Potency [3] | Potency [6]
active: Potency [4] 73.1 µM | Potency [5] 25.9 µM

C=C(C)C1CCC(C)(O)CC1 (stereo not given)
inactive: Potency [2] | Potency [3] | Potency [7] | Potency [8] | Potency [4] | Potency [5] | Potency [9] | Potency [6] | Potency [10]

COc1cc(N)ccc1C
inactive: Potency [11] | Potency [2] | outcome [12] | Potency [3] | Potency [6]
active: Potency [4] 1.98 µM | Potency [5] 6.26 µM | Potency [10] 11.1 µM

Cc1ccc(C=O)cc1C
active: Potency [9] 35.6 µM
inactive: Potency [11] | Potency [2] | outcome [12] | Potency [3] | Potency [7] | Potency [6] | Potency [10]

CCNC(=O)C1CC(C)CCC1C(C)C (stereo not given)
active: Potency [4] 17.8 µM | Potency [10] 17.8 µM
inactive: Potency [11] | Potency [2] | outcome [12] | Potency [3] | Potency [8] | Potency [9] | Potency [6]

CCC(CC)CO
inactive: Potency [11] | Potency [2] | outcome [12] | Potency [7] | Potency [8] | Potency [5] | Potency [9] | Potency [6] | Potency [10]

C[C@@H]1O[C@@H](O[C@@H]2[C@@H](O)[C@H](OCCc3ccc(O)c(O)c3)O[C@H](CO[C@@H]3O[C@H](CO)[C@@H](O)[C@H](O)[C@H]3O)[C@H]2OC(=O)/C=C/c2ccc(O)c(O)c2)[C@H](O)[C@H](O)[C@H]1O
inactive: Potency [11] | outcome [12] | Potency [3] | Potency [7] | Potency [8] | Potency [4] | Potency [6] | Potency [10]

O=C(NCCc1c[nH]c2ccccc12)c1cccnc1
inactive: Potency [11] | Potency [2] | outcome [12] | Potency [3] | Potency [14] | Potency [15] | Potency [6]
active: Potency [4] 7.76 µM | Potency [9] 12.9 µM

COc1ccc2c(c1)C(=O)N(CCc1ccc(S(=O)(=O)NC(=O)NC3CCCCC3)cc1)C(=O)C2(C)C
inactive: Potency [11] | Potency [2] | outcome [12] | Potency [3] | max activation [13] -1.03% | Potency [8] | Potency [4] | Potency [9] | Potency [6]
active: Potency [5] 13.8 µM

Cc1ccccc1C(=O)Nc1ccc(C(=O)N2CCCC(N(C)C)c3ccccc32)cc1 (stereo not given)
active: Potency [11] 3.76 µM | Potency [7] 0.298 µM
inactive: outcome [12] | Potency [3] | Potency [4] | Potency [9] | Potency [6]

CC(CC=O)CCCC(C)(C)O (stereo not given)
active: Potency [8] 39.7 µM | Potency [4] 79.2 µM
inactive: Potency [11] | Potency [2] | outcome [12] | Potency [7] | max activation [13] -1.75% | Potency [14] | Potency [15] | Potency [9] | Potency [6] | Potency [10]

CC[C@H](C)C(=O)O[C@H]1C[C@H](O)C=C2C=C[C@H](C)[C@H](CC[C@@H](O)C[C@@H](O)CC(=O)O)[C@H]21
inactive: Potency [11] | Potency [2] | outcome [12] | Potency [7] | max activation [13] -0.271% | Potency [14] | Potency [15] | Potency [4] | Potency [9] | Potency [6] | Potency [10]

CCCN1C[C@H](CSC)C[C@@H]2c3cccc4[nH]cc(c34)C[C@H]21
active: Potency [8] 0.155 µM | Potency [6] 7.56 µM
inactive: Potency [11] | Potency [2] | outcome [12] | Potency [3] | Potency [7] | Potency [5] | Potency [9]
